# High-throughput results from PubChem BioAssay.
# In the library only some 3% were active in any assay of this set; here they are far more common.
# SUMO Mot1 rescue: yeast Mot1-301 growth rescue at high temperature, primary screen, SUMOylation pathway inhibitor project, S. cerevisiae, ATP luminescence, 38.5C. S. cerevisiae Mot1-301 growth rescue; percent above DMSO median, 100 means doubled. actives 1% (n = 320,000). AID 2716, 2010. growth rescue, % at 18.8 µM;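 active means every valid replicate shows activation above 250% relative to neutral control wells; inactive means the rest, any valid replicate at or below 250%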;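 further: OY570 slx delta 5 strain wells were the positive control but not used for scaling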
# NALP3 yeast inh: NALP3 inflammasome inhibitors in reconstituted yeast, primary screen, luminescence, uHTS; Yeast reconstituted NLRP3/ASC/caspase-1, beta-gal luminescence, 24 h; inhibition, % at 10 µM; actives 0.39% (n = 330,000); AID 2825, 2010;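 active means inhibition of 50% or more; inactive means inhibition below 50%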;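 further: plate controls were induced DMSO wells for no effect and uninduced yeast grown without galactose for full effect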
# NALP1 inh: NALP1 inflammasome inhibitors in reconstituted yeast, colorimetric, S. cerevisiae, triplicate retest. inhibition, % at 10 µM. S. cerevisiae NALP1/ASC/caspase-1 growth, X-gal OD620, 72 h. actives 0.61% (n = 280,000). AID 2071, 2009; in the data active means inhibition mostly above about 24%, no sharp cut-off; inactive means mostly below about 32%
# CHT inh: inhibitors of human choline transporter CHT. High affinity choline transporter 1 (Homo sapiens), Q9GZV3. CHT-expressing cells, membrane potential dye, choline response; stronger effect = lower value. B-score at 10 µM. actives 0.86% (n = 310,000). AID 488975, 2010;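 active means B-score over 3 SD under the library average, and starting fluorescence ratio not unusually high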;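 further: choline stimulus applied at its EC90 after an EC20 pre-addition; B-score computed on integrated fluorescence ratio after choline addition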
# Target sequence (Q9GZV3 whole entry, looked up): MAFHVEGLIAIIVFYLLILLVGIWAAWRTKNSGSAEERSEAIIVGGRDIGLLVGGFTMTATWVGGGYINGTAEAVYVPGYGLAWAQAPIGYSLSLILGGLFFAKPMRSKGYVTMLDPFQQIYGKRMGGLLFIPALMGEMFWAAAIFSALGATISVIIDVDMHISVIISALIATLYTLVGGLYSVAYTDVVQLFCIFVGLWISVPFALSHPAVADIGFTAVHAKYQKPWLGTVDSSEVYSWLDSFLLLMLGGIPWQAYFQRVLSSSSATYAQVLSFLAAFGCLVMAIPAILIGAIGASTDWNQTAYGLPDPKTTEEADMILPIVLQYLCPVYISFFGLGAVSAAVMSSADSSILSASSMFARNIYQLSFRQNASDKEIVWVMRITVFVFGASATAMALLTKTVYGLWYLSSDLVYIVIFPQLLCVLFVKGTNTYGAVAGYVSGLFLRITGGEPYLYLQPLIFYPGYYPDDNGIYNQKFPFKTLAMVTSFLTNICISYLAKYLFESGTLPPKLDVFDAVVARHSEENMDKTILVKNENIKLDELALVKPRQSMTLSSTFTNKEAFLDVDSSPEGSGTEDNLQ
# CHT allo act: CHT positive allosteric modulators, primary screen, cell-based, membrane potential dye, choline EC20 | High affinity choline transporter 1 (Homo sapiens), Q9GZV3 | CHT-expressing cells; stronger effect = higher value; LV-AA mutant CHT in HEK293 cells | B-score at 10 µM | actives 0.49% (n = 310,000) | AID 488977, 2010;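 active means initial fluorescence not abnormally high and integrated response B-score, plate-corrected, over 3 SD above library mean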
# Bfl-1 A1 inh: caspase 3/7 activation in MEF A1-2A-BIM cells, primary screen, A1 inhibitor project, cell-based, luminescence, HTS | AID 2462, 2010 | caspase activation, % (test concentration not listed) | Caspase-Glo 3/7 luminescence, 3 h; percent of clofoctol response, vehicle zero | actives 0.066% (n = 330,000);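 active means over half of replicate activation scores above 10%, or exactly half above 10 with the replicate mean above 10; inconclusive means replicate mean below 10 yet half the replicates above 10; inactive means over half of replicates below 10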
# CHT block conf: CHT inhibitors, confirmation, cell-based, membrane potential dye, duplicate. shares compounds with CHT inh. CHT-expressing cells, choline membrane potential dye; LV-to-AA substituted CHT, HEK293 cells. CHT activity remaining % of control (stronger effect = lower value), % at 10 µM. actives 70% (n = 2,400);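 active means choline transporter activity left, mean of duplicates at 10 µM, below buffer-only control mean minus 3 SD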;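 further: depolarization triggered by choline at its EC90 following an EC20 pre-addition; 0% = hemicholinium-3 full block and 100% = buffer-only control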
# HEK293 MPD ctr: membrane potential effects in parental HEK293, counter-screen for CHT inhibitor project, cell-based, membrane potential dye; shares compounds with CHT inh; choline response; active = decrease or increase beyond buffer ±3SD; membrane potential ratio readout (active if shifted either direction beyond buffer ±3SD; no single direction) at 10 µM; actives 4% (n = 2,400); AID 493222, 2011;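 further: parental cells lack the transporter so any hit is non-specific; ratio is peak minus trough fluorescence over baseline after EC90 choline challenge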
# Active calls of the source: *; i = inactive; u = inconclusive; x = no result shown.
SMILES,SUMO Mot1 rescue,NALP3 yeast inh,NALP1 inh,CHT inh,CHT allo act,Bfl-1 A1 inh,CHT block conf,HEK293 MPD ctr
O=C(/C=C/c1cn(-c2ccccc2)nc1-c1cccs1)NCCN1CCOCC1,0,17,3,-7.1*,i,0,i,i
O=C(OCc1nc2ccsc2c(=O)[nH]1)c1cc(Br)c(Br)s1,-5,11,x,-7.7*,i,0,64%*,i
Cc1cc(C)nc(SCc2cc(=O)c(OC(=O)c3ccc(Br)o3)co2)n1,11,21,42,-8.2*,i,0,14%*,i
COc1ccc(Nc2nc3ccccc3n2C)cc1,-5,15,20,-6.5*,i,-5,53%*,i
O=C(Nc1nc(-c2ccccc2)cs1)c1ccc(=O)[nH]c1,6,-3,-2,-6*,i,0,70%*,i
COc1ccc(C)cc1S(=O)(=O)N(C)CC(=O)N1CCCCCC1,-6,-9,2,i,i,1,x,x
Cc1ccc(CC(=O)NC2CCSC2=O)cc1 (configuration not stated),x,-11,0,i,i,0,x,x
CCC1CCCCN1CCCNC(=O)c1ccc2c(c1)c(C)c(C)n2C (configuration not stated),3,11,25,-5.7*,i,0,35%*,i
CCCCn1c(NC(C)CC)nc2c1c(=O)[nH]c(=O)n2C (configuration not stated),x,14,-19,-5.5*,i,0,37%*,-8.9*
COC(=O)Cc1ccc(NC(=S)N2CCN(CCO)CC2)cc1,126,11,x,i,i,-1,x,x
COc1ccc(N2CCN(c3nc(NCCO)nc(N4CCOCC4)n3)CC2)cc1,-5,22,10,-6.1*,i,-1,i,i
COc1ccc(CN2CCN(CC=C(C)C)C(CCO)C2)cc1Cn1cccn1 (configuration not stated),184,-9,19,-6*,i,0,64%*,i
CC(=O)c1ccc(N2CCN(C(=O)c3cccs3)CC2)c(F)c1,4,19,9,i,i,0,x,x
Cc1ccc(C(=O)NCC(=O)NCCCc2ccccc2)cc1,1,0,14,-5*,i,0,57%*,i
Cc1cc(C)c[n+](CC(=O)c2ccccc2)c1,5,16,-3,i,i,-1,x,x
Cc1ccc(C(=O)NCC(=O)OCC(=O)Nc2ccccc2C#N)s1,8,11,-5,-13*,i,0,65%*,i
N#C/C(=C\c1ccc(O)c(Br)c1)C(=O)NCc1ccccc1,4,15,-9,-6.4*,i,0,64%*,i
O=C(O)CSc1cc(C(=O)c2cc(F)ccc2O)cn2c(=O)c3c(-c4ccccc4)csc3nc12,1,11,9,-7*,i,-1,26%*,i
Cc1cccc(NC(=O)CN(C)C(C)C(=O)Nc2ccc(S(=O)(=O)N3CCCC3)cc2)c1C (configuration not stated),x,16,x,x,x,x,x,x
CCN(CC(=O)NCc1ccc(Cl)cc1)C(=O)CSCC(=O)Nc1cccc(C)c1,8,4,7,i,i,0,x,x
Cc1ccc(CNS(=O)(=O)c2ccc3c(c2)OCCO3)cc1,-15,6,27,i,i,-1,x,x
COc1ccc(OCC(O)Cn2c(=N)n(Cc3ccccc3)c3ccccc32)cc1 (configuration not stated),-3,6,51,-5.3*,i,0,31%*,i
Cc1c(NC(=S)NC(=O)c2ccc(COc3ccccc3)cc2)cccc1C(=O)O,13,9,-10,-6.3*,i,-1,i,i
NS(=O)(=O)c1ccc(CNc2ccc3ccccc3n2)cc1,-17,10,19,-9.3*,i,-1,21%*,i
CC(C)c1ccc(-c2nc3ccccc3s2)cc1,-19,9,-5,-8.4*,i,-8,i,i
SMILES,SUMO Mot1 rescue,NALP3 yeast inh,NALP1 inh,CHT inh,CHT allo act,Bfl-1 A1 inh,CHT block conf,HEK293 MPD ctr
COc1ccccc1C(=O)NNC(=O)c1ccccc1F,-10,9,40,i,i,-4,x,x
Cc1cc(=O)[nH]c(SCCOc2ccc(OC(C)C)cc2)n1,-8,27,13,-5*,i,-8,i,i
COc1ccc(NC(=O)c2ccccc2-c2ccccc2)cc1,2,26,6,i,i,1,x,x
CC(=O)Nc1c2c3c(cccc3n(C)c1=O)C(=O)c1ccccc1-2,-10,10,8,-5.9*,i,2,45%*,2.4*
COc1ccc(C(CNC(=O)c2cc(S(=O)(=O)NCc3ccccc3)ccc2C)N2CCOCC2)cc1 (configuration not stated),-13,13,x,-10*,i,0,19%*,i
O=C(N/N=C/C1CC=CCC1)c1cc(-c2cccnc2)nc2ccccc12 (configuration not stated),-1,2,1,-11*,i,0,14%*,i
COc1ccc(CN(C)C(=O)Cn2ccc(NC(=O)OCc3ccccc3)nc2=O)cc1OC,3,9,x,x,x,-1,x,x
COC(=O)c1c(NC(=O)c2cccc(S(=O)(=O)N3CCN(C)CC3)c2)sc(C)c1C,x,5,x,i,i,0,x,x
C=CCNC(=S)N1CCN(C2CCCCC2)CC1,-13,3,x,i,i,1,x,x
CN(C)CCNC(=O)C(=O)NCC(c1ccc2c(c1)OCO2)N1CCN(c2ccc(F)cc2)CC1 (configuration not stated),-10,21,21,-5.5*,i,0,45%*,i
